The values below come from PubChem BioAssay (NCATS).

Each structure is given as a SMILES string. Values joined by “and” are separate entries in the source; they are usually repeats but may differ in a detail not shown here. Equal values may be shown once. Records with an inconclusive call do not appear. Active and inactive are the calls of the source. Unless noted, calls come from the whole dose curve; as a rule, active = well fitted curve in the direction sought with a large enough effect; inconclusive = small, poorly fitted or top-dose-only effect, or another doubt; inactive = no such curve, though single readings can be large; an effect the other way counts as inactive or inconclusive.

The target in assay [1] is Cytochrome P450 2C9 (Homo sapiens) (UniProt P11712). Kind of assay: Cytochrome P450 family 2 subfamily C member 9 (CYP2C9) small molecule antagonists: luciferase biochemical (cell-free) qHTS assay (AID 1645842; active = well fitted curve in the direction sought with a large enough effect in the repeat runs; an effect the other way counts as inactive or inconclusive; note: nearly all actives have a fitted effect of over 55% in size; note: potency is the fitted concentration of half-maximal effect). The essentials:
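Luminescence, after 20 min with luciferin detection reagent, reflected CYP2C9 turnover during a 1 h NADPH-driven reaction at 37C. Enzyme-substrate mix contained 0.4% bovine serum albumin and was preincubated with compound 10 min at room temperature.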
(qHTS replaces the single test concentration by a dilution series.)

In a further assay the target is Papain (Carica papaya) (UniProt P00784). Kind of assay: Primary qHTS assay for inhibitors of the protease papain (AID 1645873).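 Note: papain turnover of Z-FR-AMC read as the AMC fluorescence gain over 10 min; series mostly up to about 50 µM.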
Assay [2] is described as follows: Primary qHTS for inhibitors of nuclear receptor binding SET domain protein 2 (NSD2) in an isogenic RCH-ACV NSD2 p.E1099K mutant (9B) (AID 1645876). Note: nearly all actives have a fitted effect of over 70% in size. Note: potency is the fitted concentration of half-maximal effect.
The nature of assay [3]: Primary qHTS for inhibitors of nuclear receptor binding SET domain protein 2 (NSD2) in an RCH-ACV wild type WT cells (2C) (AID 1645877). Note: nearly all actives have a fitted effect of over 70% in size. Note: potency is the fitted concentration of half-maximal effect.
In assay [4] the target is N-terminal Xaa-Pro-Lys N-methyltransferase 1 (Homo sapiens) (UniProt Q9BV86). The assay is described as follows: Confirmatory qHTS for Inhibitors of N-terminal methyltransferase 1 (NTMT1): MTaseGlo Assay (AID 1645874).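 Note: luminescence from SAH made as NTMT1 methylates SPKRIA peptide using SAM; series mostly up to about 100 µM; nearly all actives have a fitted effect of over 65% in size.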 The procedure, abridged: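 Compounds are incubated with 125 nM NTMT1 and 100 uM SAM for 15 min before the SPKRIA peptide (1 uM) starts a 30 min room-temperature methylation. SAH is measured by coupled luciferase luminescence and curves fitted to a Hill equation.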

Assay [5] has as its target Cytochrome P450 3A4 (Homo sapiens) (UniProt P08684). The assay is described as follows: Cytochrome P450 family 3 subfamily A member 4 (CYP3A4) small molecule antagonists: luciferase qHTS assay (AID 1645841; active = well fitted curve in the direction sought with a large enough effect in the repeat runs; an effect the other way counts as inactive or inconclusive; note: nearly all actives have a fitted effect of over 45% in size). The procedure, abridged:
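P450-Glo CYP3A4 enzyme with proluciferin substrate was preincubated with DMSO-dissolved compounds for 10 min at room temperature. NADPH regeneration solution started a 1 h reaction. Detection reagent stopped it, and luminescence was read after 20 min.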

Assay [6] addresses Rap guanine nucleotide exchange factor 3 (Homo sapiens) (UniProt O95398). Kind of assay: Confirmatory qHTS for antagonist of cAMP-regulated guanine nucleotide exchange factor 3 (EPAC1) (AID 1645880). Note: nearly all actives have a fitted effect of over 55% in size. The essentials: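 Nucleotide exchange uses 100 nM EPAC1, 250 nM RAP1B-BODIPY-GDP and 50 uM GDP, with compounds in a concentration-titration series. After 5 min at room temperature, fluorescence (480 nm ex/540 nm em) is read every 5 min for 30 min. Data are normalized to control ATA and DMSO.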

The target is the same in assay [7]. The assay is described as follows: Confirmatory qHTS for agonist of cAMP-regulated guanine nucleotide exchange factor 3 (EPAC1) (AID 1645881).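 Note: EPAC1 catalysed release of BODIPY-GDP from Rap1B seen as fluorescence loss; nearly all actives have a fitted effect of over 75% in size.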
Assay [8] concerns the target Rap guanine nucleotide exchange factor 4 (Homo sapiens) (UniProt Q8WZA2). The assay is described as follows: Confirmatory qHTS for agonist of cAMP-regulated guanine nucleotide exchange factor 4 (EPAC2) (AID 1645884).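 Note: nucleotide exchange releases bodipy-GDP from Rap1 and this lowers its fluorescence; nearly all actives have a fitted effect of over 65% in size.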
For assay [9] the target is unchanged. Kind of assay: Confirmatory qHTS for antagonist of cAMP-regulated guanine nucleotide exchange factor 4 (EPAC2) (AID 1645885). Note: nearly all actives have a fitted effect of over 25% in size.

Chain of Cytochrome P450 2C9 (Homo sapiens) (P11712 whole entry, looked up): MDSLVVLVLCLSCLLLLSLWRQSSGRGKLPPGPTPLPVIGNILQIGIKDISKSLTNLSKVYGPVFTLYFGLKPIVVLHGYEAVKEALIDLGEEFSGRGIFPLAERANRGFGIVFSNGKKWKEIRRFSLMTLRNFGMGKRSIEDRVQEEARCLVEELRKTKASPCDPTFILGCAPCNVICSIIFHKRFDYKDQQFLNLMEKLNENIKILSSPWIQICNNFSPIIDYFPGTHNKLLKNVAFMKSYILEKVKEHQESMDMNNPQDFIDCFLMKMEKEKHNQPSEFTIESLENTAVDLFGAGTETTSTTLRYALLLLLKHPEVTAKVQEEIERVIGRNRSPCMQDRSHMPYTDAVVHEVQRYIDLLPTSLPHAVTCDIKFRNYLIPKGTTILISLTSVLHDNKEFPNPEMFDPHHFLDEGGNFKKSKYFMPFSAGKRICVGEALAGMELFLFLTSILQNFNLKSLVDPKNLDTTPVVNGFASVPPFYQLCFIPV
Chain of Papain (Carica papaya) (P00784 whole entry, looked up, the tested form may be a part): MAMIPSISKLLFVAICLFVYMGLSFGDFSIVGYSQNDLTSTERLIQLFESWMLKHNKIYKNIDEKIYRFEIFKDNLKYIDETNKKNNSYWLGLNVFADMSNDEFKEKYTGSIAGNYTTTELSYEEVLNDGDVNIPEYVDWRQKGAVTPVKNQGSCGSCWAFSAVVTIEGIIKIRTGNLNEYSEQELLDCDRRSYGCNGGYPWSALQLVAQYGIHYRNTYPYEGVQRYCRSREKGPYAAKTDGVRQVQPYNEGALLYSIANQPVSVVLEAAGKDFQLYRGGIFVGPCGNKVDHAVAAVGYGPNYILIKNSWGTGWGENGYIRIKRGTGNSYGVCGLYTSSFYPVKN
Chain of Rap guanine nucleotide exchange factor 3 (Homo sapiens) (O95398 whole entry, looked up): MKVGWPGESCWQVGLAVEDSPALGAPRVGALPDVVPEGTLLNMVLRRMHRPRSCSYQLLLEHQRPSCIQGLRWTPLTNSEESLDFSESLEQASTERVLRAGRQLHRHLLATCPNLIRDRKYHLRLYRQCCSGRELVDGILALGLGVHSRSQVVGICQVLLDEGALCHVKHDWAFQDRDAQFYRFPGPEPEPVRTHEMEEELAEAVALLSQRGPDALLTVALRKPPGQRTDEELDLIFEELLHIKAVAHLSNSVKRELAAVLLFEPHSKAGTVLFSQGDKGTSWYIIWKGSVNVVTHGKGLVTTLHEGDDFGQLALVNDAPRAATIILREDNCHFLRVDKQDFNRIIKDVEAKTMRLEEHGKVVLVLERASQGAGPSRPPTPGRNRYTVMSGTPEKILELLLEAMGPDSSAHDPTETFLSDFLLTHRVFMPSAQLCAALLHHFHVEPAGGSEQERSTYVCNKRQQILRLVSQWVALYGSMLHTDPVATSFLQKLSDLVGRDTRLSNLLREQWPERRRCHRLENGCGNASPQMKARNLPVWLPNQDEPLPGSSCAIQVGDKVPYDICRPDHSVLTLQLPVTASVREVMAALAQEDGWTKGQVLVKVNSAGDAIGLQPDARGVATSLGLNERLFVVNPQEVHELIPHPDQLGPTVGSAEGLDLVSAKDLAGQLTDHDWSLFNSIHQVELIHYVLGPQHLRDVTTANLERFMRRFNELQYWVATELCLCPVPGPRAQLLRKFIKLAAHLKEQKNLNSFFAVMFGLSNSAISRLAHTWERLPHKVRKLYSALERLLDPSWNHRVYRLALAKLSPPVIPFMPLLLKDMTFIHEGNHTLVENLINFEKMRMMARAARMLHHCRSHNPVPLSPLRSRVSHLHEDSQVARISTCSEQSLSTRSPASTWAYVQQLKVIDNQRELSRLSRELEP
Chain of Rap guanine nucleotide exchange factor 4 (Homo sapiens) (Q8WZA2 whole entry, looked up): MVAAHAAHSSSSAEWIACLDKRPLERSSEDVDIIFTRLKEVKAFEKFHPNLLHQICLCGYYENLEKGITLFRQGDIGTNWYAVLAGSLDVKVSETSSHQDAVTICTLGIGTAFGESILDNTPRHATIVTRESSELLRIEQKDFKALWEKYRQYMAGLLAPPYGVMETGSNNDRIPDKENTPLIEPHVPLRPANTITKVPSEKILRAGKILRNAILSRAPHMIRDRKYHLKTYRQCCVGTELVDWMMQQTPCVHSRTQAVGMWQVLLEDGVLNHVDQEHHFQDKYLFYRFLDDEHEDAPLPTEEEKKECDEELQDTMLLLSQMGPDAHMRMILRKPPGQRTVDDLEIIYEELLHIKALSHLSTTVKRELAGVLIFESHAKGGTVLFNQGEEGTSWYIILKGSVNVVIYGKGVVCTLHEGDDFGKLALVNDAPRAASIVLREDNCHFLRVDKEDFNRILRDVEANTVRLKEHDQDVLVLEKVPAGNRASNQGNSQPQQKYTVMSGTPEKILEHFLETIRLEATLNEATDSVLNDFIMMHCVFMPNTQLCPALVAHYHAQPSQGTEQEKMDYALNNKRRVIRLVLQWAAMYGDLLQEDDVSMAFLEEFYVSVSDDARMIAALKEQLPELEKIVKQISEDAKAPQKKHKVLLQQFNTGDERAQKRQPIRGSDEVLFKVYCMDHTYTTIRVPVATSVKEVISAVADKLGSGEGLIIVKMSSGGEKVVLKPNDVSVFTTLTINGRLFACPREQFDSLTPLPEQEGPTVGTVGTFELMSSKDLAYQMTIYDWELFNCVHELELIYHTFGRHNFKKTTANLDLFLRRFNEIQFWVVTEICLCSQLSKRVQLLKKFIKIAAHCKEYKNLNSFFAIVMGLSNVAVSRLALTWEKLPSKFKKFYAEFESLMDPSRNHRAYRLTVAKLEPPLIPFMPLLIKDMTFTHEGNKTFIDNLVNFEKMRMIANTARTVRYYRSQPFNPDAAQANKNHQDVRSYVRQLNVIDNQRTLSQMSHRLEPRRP
Chain of Cytochrome P450 3A4 (Homo sapiens) (P08684 whole entry, looked up): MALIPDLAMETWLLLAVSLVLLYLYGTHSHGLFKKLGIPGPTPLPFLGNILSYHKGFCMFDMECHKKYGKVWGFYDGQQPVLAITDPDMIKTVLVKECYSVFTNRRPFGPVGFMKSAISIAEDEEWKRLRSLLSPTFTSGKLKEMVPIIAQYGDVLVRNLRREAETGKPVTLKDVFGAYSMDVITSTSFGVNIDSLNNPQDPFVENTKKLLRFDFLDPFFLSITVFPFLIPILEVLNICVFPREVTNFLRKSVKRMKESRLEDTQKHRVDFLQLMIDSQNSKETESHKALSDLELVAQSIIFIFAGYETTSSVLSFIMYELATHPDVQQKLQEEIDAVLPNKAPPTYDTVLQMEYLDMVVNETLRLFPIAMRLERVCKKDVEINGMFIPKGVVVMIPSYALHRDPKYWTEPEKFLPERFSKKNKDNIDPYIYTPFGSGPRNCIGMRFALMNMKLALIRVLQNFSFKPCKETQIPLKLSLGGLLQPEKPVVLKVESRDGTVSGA
Chain of N-terminal Xaa-Pro-Lys N-methyltransferase 1 (Homo sapiens) (Q9BV86 whole entry, looked up): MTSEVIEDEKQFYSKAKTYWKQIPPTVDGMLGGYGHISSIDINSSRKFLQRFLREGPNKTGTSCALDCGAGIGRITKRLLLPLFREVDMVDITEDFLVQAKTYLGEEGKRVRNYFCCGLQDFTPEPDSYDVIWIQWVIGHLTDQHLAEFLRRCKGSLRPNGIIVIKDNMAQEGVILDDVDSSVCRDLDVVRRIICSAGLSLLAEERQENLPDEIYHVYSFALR

Regarding `CC(C)OC(=O)C(C)(C)Oc1ccc(C(=O)c2ccc(Cl)cc2)cc1`, the Potency in assay [1] was 2.45 µM (active). The compound was classed as inactive in the assay with Papain (Carica papaya). Besides, the Potency result in [2] and in assay [3] was “inactive” each time.
Turning to `CCN1CCC[C@H]1CNC(=O)c1cc(S(N)(=O)=O)ccc1OC`, the Potency result in assay [1], in [2] and in assay [3] was “inactive” throughout. Further, in the assay with Papain (Carica papaya), the result was inactive.
As for `NCCS`, the Potency entry in assay [1], in [2] and in [3] was “inactive” throughout. In addition, the compound was called inactive with Papain (Carica papaya).
In the case of `CON=C(C(=O)N[C@@H]1C(=O)N2C(C(=O)OCOC(=O)C(C)(C)C)=C(C=Cc3scnc3C)CS[C@H]12)c1csc(N)n1`, the Potency in assay [1] was 12 µM (active).
`NC(N)=Nc1nc(CSCC/C(N)=N/S(N)(=O)=O)cs1`: the Potency result in [1], in [2] and in assay [3] was “inactive” each time. Further, the outcome with Papain (Carica papaya) was inactive.
As to `O=c1c(-c2ccc(O)cc2)coc2cc(OC3O[C@H](CO)[C@H](O)[C@H](O)[C@H]3O)cc(O)c12` (stereo partly drawn), the Potency result in [1] was “inactive”.
Turning to `O=C(O)CCc1nc(-c2ccccc2)c(-c2ccccc2)o1`, the Potency result in assay [1], in assay [2] and in [3] was “inactive” in each case. The outcome with Papain (Carica papaya) was inactive.
In the case of `C[N+](C)(C)CCCCCC[N+](C)(C)C`, the Potency entry in [1], in assay [2] and in assay [3] was “inactive” throughout. For the same compound, the compound was classed as inactive in the assay with Papain (Carica papaya).
Regarding `Cc1ccc([C@@H]2O[C@H](CO)[C@@H](O)[C@H](O)[C@@H]2O)cc1Cc1ccc(-c2ccc(F)cc2)s1`, the Potency in [1] is 12 µM (active).
In the case of `Cc1ccc(C(C)(O)c2nc3ccccc3s2)c(C)c1` (stereo not drawn), the Potency in assay [1] is 3.01 µM (active).
Turning to `O=c1c(-c2ccc(O)cc2)coc2cc(O)ccc12`, the Potency in [1] was 0.213 µM (active). The compound was called inactive in the assay with Papain (Carica papaya). Moreover, the Potency entry in assay [4] was “inactive”.
Regarding `Clc1ccc(-c2nc3sccn3c2C=NOCc2ccc(Cl)c(Cl)c2)cc1`, in assay [1], the Potency was 3.79 µM (active).
As to `O=C(Nc1ccccc1Br)N[C@@H]1CCN(c2ccc(C(F)(F)F)cn2)C1`, in [1], the Potency was 23.9 µM (active).
Take `CCCCC1C(=O)N(c2ccccc2)N(c2ccccc2)C1=O`: the Potency in [1] was 8.71 µM (active). Also, in the assay with Papain (Carica papaya), the call was inactive. Besides, the Potency entry in [2] and in assay [3] was “inactive” in each case.
`O=C(NCCN1CCOCC1)c1ccc(Cl)cc1`: the Potency entry in assay [1], in assay [2] and in assay [3] was “inactive” each time. The call with Papain (Carica papaya) was inactive.
Take `CCN(CC)C(=O)c1ccc(O)c(OC)c1`: the Potency entry in assay [1], in assay [2] and in assay [3] was “inactive” in each case. Also, in the assay with Papain (Carica papaya), the compound was called inactive.
For the compound `C[C@H](NC(=O)c1sccc1OCc1ccc(Cl)cc1)c1ccccc1`, in [1], the Potency was 0.952 µM (active).
Consider `CC(=O)CCCCn1c(=O)c2c(ncn2C)n(C)c1=O`, for which the Potency result in [1], in [2] and in assay [3] was “inactive” throughout. Also, the call in the assay with Papain (Carica papaya) was inactive.
In the case of `COc1ccccc1N1CCN(CCCNc2cc(=O)n(C)c(=O)n2C)CC1`, the Potency entry in [1], in [2] and in assay [3] was “inactive” in each case. The compound was classed as inactive in the assay with Papain (Carica papaya).
Regarding `C[C@@H]1CCN(C(=O)CC#N)C[C@H]1N(C)c1ncnc2[nH]ccc12`, in [1], the Potency entry was “inactive”.
Same read-out and setting: next, `O=C1Nc2ccc(Cl)cc2C(C#CC2CC2)(C(F)(F)F)O1` (stereo not drawn): 12 µM (active).
In the case of `O=c1[nH]cnc2c1ncn2[C@H]1CC[C@@H](CO)O1`, the outcome in [5] was inactive. Further, the Potency result in [1], in assay [2] and in assay [3] was “inactive” each time.
`CCN(CC)CCOC(=O)c1ccc(N)cc1`: in the assay with Papain (Carica papaya), the outcome was inactive.
With `Clc1ccc(Cn2c(CN3CCCC3)nc3ccccc32)cc1`, the call in the assay with Papain (Carica papaya) was inactive.
Take `O=c1cc(N2CCOCC2)oc2c(-c3cccc4c3sc3ccccc34)cccc12`: the Potency is 3.32 µM (active) in [2] and 2.63 µM (active) in assay [3].
In the case of `COc1cccc(-c2cc(=O)c3ccccc3o2)c1N`, the compound was classed as inactive with Papain (Carica papaya). The Potency result in assay [2] and in assay [3] was “inactive” each time.
In the case of `CCN(CC)CCNC(=O)c1ccc(N)cc1`, the Potency entry in assay [1], in assay [2] and in [3] was “inactive” throughout.
With `N[C@H](CSC(c1ccccc1)(c1ccccc1)c1ccccc1)C(=O)O`, the Potency entry in assay [2] and in [3] was “inactive” each time.
As to `O=C(N[C@@H](c1ccccc1)[C@@H]1CCCCN1)c1cccc(C(F)(F)F)c1Cl`, the Potency in [2] was 18.6 µM (active); in assay [3], 16.6 µM (active).
Regarding `CC(C)(C)c1ccc(C(O)CCCN2CCC(C(O)(c3ccccc3)c3ccccc3)CC2)cc1` (stereo not drawn), in the assay with Papain (Carica papaya), the result was inactive.
Regarding `CC1(C)CCC2=C(O1)c1ccccc1C(=O)C2=O`, the outcome (with Papain (Carica papaya); in assay [6]; in assay [7]; in [8]; in assay [9]) was inactive. In addition, the Potency in assay [2] is 13.2 µM (active); in assay [3], 9.34 µM (active).
For `COC(=O)[C@@H]1[C@H]2C[C@H]3c4[nH]c5ccccc5c4CCN3C[C@@H]2CC[C@@H]1O`, the call in the assay with Papain (Carica papaya) was inactive. The Potency entry in assay [2] and in assay [3] was “inactive” in each case.
As to `CC(C)NCC(O)COc1cccc2[nH]ccc12` (stereo not drawn), in the assay with Papain (Carica papaya), the outcome was inactive. The Potency result in assay [2] and in assay [3] was “inactive” each time.
As for `NS(=O)(=O)c1cccc2c1C(=O)c1cccc(O)c1C2=O`, the Potency in assay [2] is 1.66 µM (active); in assay [3], 0.742 µM (active).
Regarding `CC(=O)Oc1cc2c(s1)CCN(C(C(=O)C1CC1)c1ccccc1F)C2` (stereo not drawn), the Potency in assay [1] is 4.36 µM (active) and 4.25 µM (active). Moreover, the Potency entry in assay [2] and in assay [3] was “inactive” each time.
Turning to `COc1ccc(-c2coc3cc(O)cc(O)c3c2=O)cc1`, the Potency in assay [2] was 18.6 µM (active).
With `CCn1cc(C(=O)O)c(=O)c2ccc(C)nc21`, the call with Papain (Carica papaya) was inactive.
For `CC1(C)Cc2c(sc(NC(=S)NC(=O)c3ccccc3)c2C(=O)O)CO1`, in [1], the Potency was 19 µM (active). The Potency entry in assay [2] and in [3] was “inactive” each time.
